# This is a sample that favours compounds with a hit; in the whole collection about 3.9% have one here.
# HIF act: HIF pathway transcriptional activators, primary screen, cell-based, U2OS HRE-luciferase, luminescence; U2OS HRE-luciferase reporter; normalized: DMSO 0%, desferrioxamine 100%; activation, % at 7.5 µM (by protocol); hit rate 0.32% among 300,000; AID 1910, 2009;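 active means mean activation of at least 10% of the iron chelator positive control signal, with at least half of replicates also reaching 10%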
# HGIII-sPLA2 inh: human group III sPLA2 inhibitors, primary screen, biochemical, QFRET, BODIPY PC-A2 liposome substrate | Group 3 secretory phospholipase A2 (Homo sapiens), Q9NZ20 | QFRET BODIPY PC-A2 liposome hydrolysis, fluorescence | inhibition, % at 12.2 µM | hit rate 0.56% among 370,000;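 active means inhibition above mean plus 3 SD of compounds lying within the high and low control bounds, cut at about 19% in these data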;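 further: 0% = median of test compound wells and 100% = no enzyme DMSO wells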
# PLC-beta3 inh: human PLC-beta3 inhibitors, primary screen, biochemical, fluorescence. hit rate 0.18% among 370,000. AID 720704, 2013. 1-phosphatidylinositol 4,5-bisphosphate phosphodiesterase beta-3 (Homo sapiens), Q01970. inhibition, % at 12.2 µM. Purified PLC-beta3, fluorogenic substrate; in the data active means inhibition above about 11%;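 further: 0% = median of compound wells on plate and 100% = full blocker control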
# CR mimetic SO: reduction of superoxide in aged yeast, primary screen, HTS. S. cerevisiae aged cells, superoxide DHE fluorescence; active compounds read low. hit rate 0.18% among 330,000. superoxide response (% of plate mean), % at 10 µM. AID 2690, 2010;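 active means superoxide response under a set limit, about three screen SD below normal, cut at about 65% in these data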;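 further: yeast aged for seven days with compound at 30 °C before DHE staining; 100% = average MFI of all compound-treated wells on the plate with controls excluded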
# PLCg1 inh: PLC-gamma1 enzyme inhibitors, primary screen, biochemical, fluorescence, purified enzyme | inhibition, % at 12.2 µM | fluorogenic substrate | hit rate 0.84% among 370,000 | AID 720700, 2013 | 1-phosphatidylinositol 4,5-bisphosphate phosphodiesterase gamma-1 (Homo sapiens), P19174; in the data active means inhibition above about 9.5%
# AHR act: AHR activators, primary screen, cell-based, luminescence, luciferase reporter, human; Aryl hydrocarbon receptor (Homo sapiens), P35869; AHR-responsive luciferase reporter cells; activation, % at 5 µM; hit rate 2.5% among 320,000; in the data active means activation above about 47%;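 further: 0% = vehicle wells and 100% = reference agonist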
# Numbers without * were called inactive; i = inactive; nt = no result given.
SMILES,HIF act,HGIII-sPLA2 inh,PLC-beta3 inh,CR mimetic SO,PLCg1 inh,AHR act
O=C(O)Cc1sc(Nc2ccc(Cl)cc2)nc1-c1cccs1,2,13,-46,nt,-37,nt
Oc1[nH]c2ccccc2c1C1=NCCCCC1,0,8,0,85,3,62*
Cc1ccc(-c2cc(-c3nnc(SCC(=O)Nc4ccc(OCc5ccccc5)cc4)n3N)[nH]n2)cc1,nt,-2,2,nt,-1,nt
Cc1oc2cc([N+](=O)[O-])c(O)c([N+](=O)[O-])c2c1C(=O)c1ccc(Cl)cc1,0,-22,11*,128,10*,4
CCOc1ccccc1NC(=O)c1ccc2c(c1)C(=O)N(CC1CCCO1)C2=O (configuration not stated),0,0,-4,97,5,73*
C=CCOC(=O)N[C@@H](c1cccc(OC)c1)[C@@H](C)/C=C/CC(=O)O,nt,5,-2,nt,0,nt
CC(C)(C)NC(=O)C(c1ccncc1)n1c(-c2ccc(C(F)(F)F)cc2)nc2ccccc21 (configuration not stated),nt,-8,-92,nt,-65,nt
CCc1c(C)sc(NC(=S)Nc2cccnc2)c1C(=O)OC,0,13,-8,86,0,76*
Cc1ccc(C)c(NS(=O)(=O)c2cc(C(=O)NCCSC3CCCCC3)ccc2C)c1,0,-41,2,91,14*,0
CN(CC(=O)Nc1cccc(F)c1)C(=O)c1cc(S(=O)(=O)N(C)C)ccc1N1CCCC1,-1,-5,-12,95,-6,0
CCn1nc(NC(=O)c2cccnc2)c2cc3cccc(C)c3nc21,0,-6,-27,100,-24,68*
Nc1c(C(=O)N2CCCCCC2)oc2ccccc12,-1,14,-21,99,-9,73*
Cc1cc(C)cc(NC(=O)Nc2ccc3c(c2)N(C)C(=O)CS3)c1,nt,-5,-3,112,0,71*
CN(C)C=NC(=O)c1cn(-c2ccc(F)cc2)c(=O)c2ccccc12,58*,7,-2,92,-1,1
CCn1c2ccccc2c2cc(C=Nn3c(-c4ccccc4C)n[nH]c3=S)ccc21,nt,9,-303,nt,-214,nt
Cc1ccc(O)c(N=CC2=C(O)c3ccccc3C2=O)c1,6,-12,-6,109,-6,78*
COc1ccc(NC(=O)Nc2ccc3c(c2)OCO3)c(C)c1,1,-1,-1,113,2,67*
Cc1ccc(CNC(=O)C2CCCN(S(=O)(=O)c3cccnc3)C2)cc1 (configuration not stated),0,1,3,102,3,1
COc1ccc(NC(=O)c2cc(-c3ccco3)nc3ccccc23)cn1,nt,-5,-220,113,-191,71*
Cc1nc(-c2ccccn2)sc1C(=O)Nc1ccc(F)cc1,1,0,0,132,0,118*
CCOC(=O)C1=C(C(=O)OCC)C2N(Cc3ccc(C#N)cc3)c3ccccc3[C@@]23C[C@@H](C(=O)OC)N(S(=O)(=O)c2ccc(C#N)cc2)C3=N1 (some centres not stated),nt,-6,1,nt,1,nt
O=C1C=C(Nc2ccccc2O)c2ccccc2C1=O,-2,-8,-38,124,-32,72*
Cc1c(NS(=O)(=O)c2cc(C(=O)NCc3cccnc3)cc(Cl)c2Cl)c(=O)n(-c2ccccc2)n1C,0,-5,-8,93,-1,60*
COc1ccc(C(=O)c2c3ccccc3[n+]([O-])n2CCCN)cc1,2,4,-33,104,-25,13
COc1ccc(S[C@]2(C(=O)N3CCCC3)CC(=O)N(C(=O)c3ccccc3)[C@@H]2c2ccc(OC)cc2)cc1,nt,5,3,nt,9,nt
SMILES,HIF act,HGIII-sPLA2 inh,PLC-beta3 inh,CR mimetic SO,PLCg1 inh,AHR act
Cc1ccc(NC(=O)CCNS(=O)(=O)c2ccccc2F)cc1S(=O)(=O)N1CCOCC1,0,-4,-5,99,-1,0
COc1ccc(/C=N/Nc2ncnc3c2[nH]c2ccccc23)c(OC)c1OC,0,-3,-23,98,-24,72*
Cc1ccc(NC(=O)c2c(Cl)n(C)c3ccccc23)cc1,4,-2,1,94,-1,46
Cc1ccccc1N(C)C(=O)Cn1nnc(-c2ccccc2F)n1,nt,9,1,nt,2,nt
N/C(=N\OC(=O)COc1ccccc1)c1cccnc1,1,2,-29,101,-1,4
CCOC(=O)c1ccc(NCc2nc3ccccc3n2C)cc1,2,-7,1,99,0,59*
CCOC(=O)[C@]12CCCC=C1N(CCCOC)C(=O)[C@@H]2CC(=O)NCc1cccc2ccccc12,nt,-9,4,nt,1,nt
COc1ccc(CC(=O)N(Cc2ccccc2)c2ccccc2C(=O)Nc2cc(OC)ccc2OC)cc1,nt,-2,-20,nt,-14,nt
CCOC(=O)CSc1nc2cc(OC)ccc2cc1C#N,4,0,-44,107,-37,1
COc1ccccc1/C=N/NC(=S)Nc1cccnc1,0,8,2,103,1,59*
Cc1cc(-c2nc3cccnc3s2)ccc1NS(=O)(=O)c1cccs1,3,-29,i,100,i,70*
Cc1cc2cc(CNC(=O)NC3CCCCC3)ccc2[nH]1,0,-7,-31,86,-24,57*
COc1ccc(N2C(=O)C3CCCN3C2c2ccccc2F)cc1 (configuration not stated),0,2,2,97,0,-1
CCCCn1c(=S)[nH]c2c(=O)n(C)c(=O)n(C)c21,nt,7,0,nt,3,nt
Cc1ccc(O)c(-c2cc(-c3ccc(F)cc3)no2)c1,1,-9,-75,104,-59,-7
COc1ccc2nc(NC(=O)C3CCCN(S(=O)(=O)c4cccs4)C3)sc2c1 (configuration not stated),0,-33,1,116,1,71*
COc1ccc(N(CCCN2C(=O)c3cccc4cccc(c34)C2=O)C(=O)c2ccncc2)cc1,0,-7,0,110,1,76*
CCCc1ccc(-c2cc(NC(=O)Cc3c(C)[nH]c4ccccc34)ccc2N(C)c2cccnc2)cc1,nt,11,-35,nt,-19,nt
O=S(=O)(Cc1ccc(Cl)cc1)N1CCCCCC1,1,2,-9,118,0,-14
O=C(NC(=S)Nc1ccc(O)cc1)c1ccccc1Cl,3,2,5,93,0,23
Oc1ccc(/C=N/Nc2ncc(Br)cn2)c(O)c1,19*,-3,-4,84,8,9
COc1cc2cc(C(=O)N(C)Cc3ccccc3)[nH]c2cc1OC,0,11,-15,99,-6,nt
COc1ccc(Cl)cc1NC(=O)c1[nH]c(C)c(C(C)=O)c1C,1,6,-3,110,9,68*
O=NC1=C(c2c(O)[nH]c3ccccc23)CCCC1,0,12,-4,96,0,0

# Source: PubChem (several laboratories)
